Experiment [1] in a line: Quantitative High-Throughput drug screen in 47 multiple myeloma cell lines against the NCATS MIPE library collection: LP1_DSMZ cell viability assay (AID 1918982). Note: nearly all actives have a fitted effect of over 35% in size. Put shortly:
(§1)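 500 cells/well per myeloma line exposed to pinned MIPE 4.0 compounds for 48 h at 37 °C, 5% CO2. Viability read as ATP by CellTiter-Glo luminescence, normalised to DMSO-only (100%) and media-only (0%) wells.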

The nature of experiment [2]: Quantitative High-Throughput drug screen in 47 multiple myeloma cell lines against the NCATS MIPE library collection: KMS28PE_JCRB cell viability assay (AID 1918983). Note: nearly all actives have a fitted effect of over 35% in size. Put shortly:
as §1

A short description of experiment [3]: Quantitative High-Throughput drug screen in 47 multiple myeloma cell lines against the NCATS MIPE library collection: OCIMY7_PLB cell viability assay (AID 1918987). Note: nearly all actives have a fitted effect of over 65% in size. To be noted: OCI-MY7 myeloma viability, CellTiter-Glo ATP, 48 h; viability (% of DMSO): at 45.8 µM (top of the series). Put shortly:
as §1

The nature of experiment [4]: Quantitative High-Throughput drug screen in 47 multiple myeloma cell lines against the NCATS MIPE library collection: OPM1_PLB cell viability assay (AID 1918989). Note: nearly all actives have a fitted effect of over 40% in size. Summed up: as §1
Experiment [5] can be described thus: Quantitative High-Throughput drug screen in 47 multiple myeloma cell lines against the NCATS MIPE library collection: SKMM1_PLB cell viability assay (AID 1919863). Note: nearly all actives have a fitted effect of over 35% in size. To be noted: SKMM1 myeloma viability, CellTiter-Glo ATP, 48 h; viability: hits give low values. Put shortly:
as §1

Experiment [6] can be described thus: Quantitative High-Throughput drug screen in 47 multiple myeloma cell lines against the NCATS MIPE library collection: XG6_PLB cell viability assay (AID 1919865). Note: nearly all actives have a fitted effect of over 40% in size. Summed up: as §1
Experiment [7] in a line: Quantitative High-Throughput drug screen in 47 multiple myeloma cell lines against the NCATS MIPE library collection: KMS34_JCRB cell viability assay (AID 1918985). Note: nearly all actives have a fitted effect of over 40% in size. Summed up: as §1
The nature of experiment [8]: Quantitative High-Throughput drug screen in 47 multiple myeloma cell lines against the NCATS MIPE library collection: OCIMY5_PLB cell viability assay (AID 1918988). Note: nearly all actives have a fitted effect of over 65% in size. Summed up:
as §1

Experiment [9] in a line: Quantitative High-Throughput drug screen in 47 multiple myeloma cell lines against the NCATS MIPE library collection: L363_DSMZ cell viability assay (AID 1918984). Note: nearly all actives have a fitted effect of over 40% in size. Put shortly:
as §1

A short description of experiment [10]: Quantitative High-Throughput drug screen in 47 multiple myeloma cell lines against the NCATS MIPE library collection: U266_ATCC cell viability assay (AID 1919864). Note: nearly all actives have a fitted effect of over 35% in size. Summed up: as §1

Inconclusive results are not listed. Unmarked numbers belong to inactive results. Active and inactive are the calls of the source. Calls come from the whole dose curve; as a rule, active = well fitted cell-killing curve with a large enough effect; inconclusive = small, poorly fitted or top-dose-only effect, or effect the other way; inactive = no such curve, though single readings can be large or run the other way.
Potency is the fitted concentration of half-maximal effect.

Regarding `COC1=C(OC)C(=O)C(CC=C(C)CCC=C(C)CCC=C(C)CCC=C(C)CCC=C(C)CCC=C(C)CCC=C(C)CCC=C(C)CCC=C(C)CCC=C(C)C)=C(C)C1=O`, the Potency entry in experiment [1], in experiment [2], in experiment [3], in experiment [4] and in [6] was “inactive” throughout. For the same compound, the viability (in general, a read-out of living cells in per cent, often relative to untreated cells) in experiment [5] is 99.4%.

Regarding `CN[C@H](CC(C)C)C(=O)N[C@H]1C(=O)N[C@@H](CC(N)=O)C(=O)N[C@@H]2C(=O)N[C@H]3C(=O)N[C@H](C(=O)N[C@H](C(=O)O)c4cc(O)cc(O)c4-c4cc3ccc4O)[C@H](O)c3ccc(c(Cl)c3)Oc3cc2cc(c3O[C@@H]2O[C@H](CO)[C@@H](O)[C@H](O)[C@@H]2O[C@H]2C[C@](C)(N)[C@H](O)[C@H](C)O2)Oc2ccc(cc2Cl)[C@H]1O`, the Potency result in experiment [1], in [2], in experiment [7] and in experiment [8] was “inactive” each time. Further, the viability in experiment [5] was 122%.

Consider `COC(=O)C=CC(=O)OC`, for which the Potency entry in [1] and in experiment [2] was “inactive” throughout. The Potency in [3] was 1.32 µM (active); in experiment [8], 11.8 µM (active); in experiment [4] it was 20.9 µM (active); in experiment [6], 1.32 µM (active). The viability in [5] was 144%.

On to `COc1ccc2cc([S+]([O-])Cc3ncc(C)c(OC)c3C)nc2c1`, for which the Potency result in [1], in [2], in experiment [7], in [8] and in [6] was “inactive” in each case. In addition, the viability in experiment [5] was 122%.

For the compound `CC(C)[C@H](CO)Nc1nc(Nc2cccc(Cl)c2)c2ncn(C(C)C)c2n1`, the Potency is 23.5 µM (active) in experiment [1]; 18.7 µM (active) in [7]; 6.62 µM (active) in experiment [3]; 18.7 µM (active) in experiment [8]; 23.5 µM (active) in [4]; 18.7 µM (active) in [10]. Further, the Potency in [6] is 5.26 µM (active). The Potency result in [9] is “inactive”.

Regarding `O=C(O)C=Cc1ccc(Cn2ccnc2)cc1`, the Potency result in experiment [1], in [2], in experiment [7], in experiment [4], in [10] and in experiment [6] was “inactive” in each case.

On to `O=c1[nH]c(=O)n([C@H]2C[C@@H](O)[C@@H](CO)O2)cc1F`, for which the Potency in experiment [1] is 10.5 µM (active); in experiment [2] it was 20.9 µM (active); in experiment [3] it was 0.59 µM (active); in experiment [8], 26.4 µM (active); in experiment [4], 0.0296 µM (active); in experiment [10] it was 23.5 µM (active).

Regarding `Cc1nc(NC(=O)N2CCC[C@@H]2C(N)=O)sc1-c1ccnc(C(C)(C)C(F)(F)F)c1`, the Potency was 1.48 µM (active) in experiment [1]; 0.296 µM (active) in experiment [2]; 1.87 µM (active) in experiment [7]; 0.935 µM (active) in experiment [8]; 2.96 µM (active) in experiment [4]; 6.62 µM (active) in experiment [5]. The results for the Potency in [10] and in experiment [6] were 8.33 µM (active) and 1.87 µM (active), respectively.

Take `COc1cc(C(C)C)c(Oc2cnc(NC(CO)CO)nc2N)cc1I`: the Potency result in experiment [1] and in experiment [2] was “inactive” in each case. The Potency in [8] is 1.48 µM (active); in [4] it was 1.66 µM (active); in experiment [10], 1.48 µM (active). Moreover, in [5], the viability was 122%.

For `O=C(C=CC=Cc1ccc2c(c1)OCO2)N1CCCCC1`, the Potency result in experiment [1], in [2], in experiment [3], in experiment [4] and in experiment [10] was “inactive” in each case.

With `N#Cc1cc(NC(=O)Nc2nnc(-c3ccncc3)s2)ccc1-c1cn[nH]c1`, the Potency result in [1] and in experiment [4] was “inactive” each time. The values for the Potency in experiment [2] and in [8] were 16.6 µM (active) and 14.8 µM (active), respectively.

With `CCN1CCN(C(=O)N[C@H](C(=O)N[C@@H]2C(=O)N3C(C(=O)O)=C(CSc4nnnn4C)CS[C@@H]23)c2ccc(O)cc2)C(=O)C1=O`, the Potency result in experiment [1], in experiment [2], in experiment [3], in experiment [8] and in [4] was “inactive” in each case.

For `Nc1ccn(C[C@@H](CO)OCP(=O)(O)O)c(=O)n1`, the Potency entry in experiment [1], in experiment [2], in experiment [7] and in experiment [6] was “inactive” throughout.

In the case of `NC(=O)c1cccc(-c2cccc(OC(=O)NC3CCCCC3)c2)c1`, the Potency result in [1], in experiment [2], in [3], in [4], in experiment [10] and in experiment [6] was “inactive” each time. The Potency in experiment [8] is 29.6 µM (active). The viability in experiment [5] is 110%.

For `COc1cc(OC)c(NC(=O)Nc2cc(C)on2)cc1Cl`, the Potency result in [1], in experiment [9], in experiment [4] and in experiment [6] was “inactive” each time. The viability in experiment [5] is 145%.

`CCCCOc1ccc(C(=O)Nc2ccc(F)cc2F)cc1`: the Potency result in [1], in experiment [9], in experiment [8], in experiment [4] and in experiment [6] was “inactive” each time. Further, the Potency in [3] was 0.105 µM (active).

`OC[C@H]1OC(O)C[C@@H](O)[C@H]1O` (stereo partly drawn): the Potency result in [2] and in [9] was “inactive” throughout.

As to `COC1=C2C[C@@H](C)C[C@H](OC)[C@@H](O)[C@@H](C)C=C(C)[C@H](OC(N)=O)[C@@H](OC)C=CC=C(C)C(=O)NC(=CC1=O)C2=O`, the Potency in experiment [2] was 0.132 µM (active); in experiment [9], 7.43 µM (active); in experiment [7] it was 0.166 µM (active); in experiment [3], 0.0743 µM (active); in experiment [8], 0.0372 µM (active); in [4], 0.418 µM (active). The Potency in [5] was 2.09 µM (active); in [10] it was 0.132 µM (active); in experiment [6] it was 0.332 µM (active).

On to `CC(C=CC=C(C)C=CC1=C(C)CCCC1(C)C)=CC=CC=C(C)C=CC=C(C)C=CC1=C(C)CCCC1(C)C`, for which the Potency entry in [1] and in [4] was “inactive” each time. Also, the Potency in [9] is 16.6 µM (active); in experiment [3], 2.09 µM (active); in [8] it was 9.35 µM (active); in experiment [10], 16.6 µM (active); in experiment [6] it was 5.26 µM (active). In addition, the viability in experiment [5] was 107%.

As to `NC(=O)N1CCC(CC(=O)N2CCC([C@H]3c4ncc(Br)cc4CCc4cc(Cl)cc(Br)c43)CC2)CC1`, the Potency in experiment [2] was 18.7 µM (active); in [9] it was 4.18 µM (active); in experiment [7] it was 20.9 µM (active); in experiment [3] it was 0.743 µM (active); in experiment [8] it was 9.35 µM (active); in experiment [4], 23.5 µM (active). Moreover, the Potency in [5] was 18.7 µM (active); in [10] it was 18.7 µM (active); in [6] it was 16.6 µM (active).

The values are drawn from PubChem BioAssay (NCATS).
